Values without a mark were called inactive. Records with an inconclusive call do not appear. Where a call stands in place of a potency, no number is given. Calls of active or inactive are those of the source. Unless noted, calls follow the shape of the dose curve; as a rule, active = well fitted curve in the direction sought with a large enough effect in the repeat runs; inconclusive = weak or mixed curves; inactive = no such curve, though single readings can be large; an effect the other way counts as inactive or inconclusive.
Columns and labels:
[1] = biological target: Luciferin 4-monooxygenase (Photinus pyralis) (UniProt P08659); test: qHTS assay to identify small molecule inhibitors of firefly luciferase (AID 1224835); also: nearly all actives have a fitted effect of over 25% in size; also: potency is read from the fitted curve at half-maximal effect
Procedure, shortened: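 Quantitative HTS format; KM concentrations of both substrates. Purified P. pyralis FLuc activity quantified from luminescence images.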

[2] = qHTS assay to identify small molecule agonists of the constitutive androstane receptor (CAR) signaling pathway - cell viability counter screen (AID 1224836); also: nearly all actives have a fitted effect of over 45% in size
Procedure, shortened: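 Multiplexed viability check: HepG2-CYP2B6-hCAR cells, 15-point compound dosing, 0.75 uM PK11195 final, 23 h at 37 C, CellTiter-Fluor fluorescence.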

[3] = qHTS assay to identify small molecule antagonists of the constitutive androstane receptor (CAR) signaling pathway - cell viability counter screen (AID 1224837); also: nearly all actives have a fitted effect of over 45% in size
Procedure, shortened: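 Counter screen run in HepG2-CYP2B6-hCAR cells: 4 hr settle, compound titration (15 concentrations) with 50 nM CITCO, 23 hr at 37 C/5% CO2, CellTiter-Fluor fluorescence.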

[4] = qHTS assay to identify small molecule antagonists of the estrogen related receptor signaling pathway with the pleiotropic PPARgamma coactivator (PGC) from Tox21 10K library - cell viability counter screen (AID 1224840; active = well fitted cell-killing curve with a large enough effect in the repeat runs, not every such curve was filed as active; also: nearly all actives have a fitted effect of over 40% in size)
Procedure, shortened: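 Following seeding of 2,000 PGC/ERR cells/well and 6 hours' incubation, test compounds were delivered in DMSO. The plates then sat 17.5 hours at 37 C before a fluorogenic live-cell protease reagent (CellTiter-Fluor) was read after 30 min.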

[5] = biological target: Thyrotropin receptor (Homo sapiens) (UniProt P16473); test: qHTS assay to identify small molecule agonists of the thyroid stimulating hormone receptor (TSHR) signaling pathway (AID 1224843; calls by dose curve; also: nearly all actives have a fitted effect of over 45% in size)
Procedure, shortened: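 TSHR-expressing HEK293 cells (800 per well) were exposed to compounds for 30 min at room temperature. cAMP was then detected by HTRF competition with cAMP-d2 and anti-cAMP cryptate, read after 1 h at room temperature. Fifteen concentrations, triplicate.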

[6] = qHTS assay to identify small molecule agonists of the hypoxia (HIF-1) signaling pathway - cell viability counter screen (AID 1224844; calls by dose curve; also: nearly all actives have a fitted effect of over 50% in size)
Procedure, shortened: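 Cells (HRE-bla ME-180, 2,000 per well) sat 5 hrs at 37C, got compound for 17 hrs, were read for CCF4-AM FRET, and were finally lysed with CellTiter-Glo for a 30 min room-temperature luminescence read.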

[7] = qHTS assay to identify small molecule agonists of H2AX (AID 1224845; active = well fitted activation curve with a large enough effect in the signal ratio in the repeat runs, not every such curve was filed as active; the % refers to the signal ratio)
Procedure, shortened: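 Wild-type CHO-K1 cells plated overnight, then exposed 3 hr at 37C to compounds at 15 concentrations (0.76% DMSO). Lysed, then HTRF anti-pH2AX(S139)-cryptate/anti-H2AX-d2 detection after 24 hr at room temperature; emissions 665 and 620 nm.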

[8] = qHTS assay to identify small molecule agonists of the hypoxia (HIF-1) signaling pathway (AID 1224846; active = well fitted activation curve with a large enough effect in the signal ratio in the repeat runs, not every such curve was filed as active; the % refers to the signal ratio)
Procedure, shortened: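 A low-serum medium (0.5% dialyzed FBS) holding 2,000 HRE-bla ME-180 cells per well is preincubated for 5 hrs, dosed with compounds by pintool, and kept a further 17 hrs at 37C, 5% CO2 before CCF4-AM FRET detection of beta-lactamase.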

[9] = qHTS assay to identify small molecule agonists of H2AX - cell viability counter screen (AID 1224847; calls by dose curve; also: top concentration of the series differs between compounds; nearly all actives have a fitted effect of over 30% in size)
Procedure, shortened: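 After overnight plating of 1000 CHO-K1 cells per well, a 15-concentration compound series was applied for 3 hr at 37C. Luminescence from CellTiter-Glo, read following 30 min at room temperature, reflected cell viability.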

[10] = qHTS RealTime-Glo MT Cell Viability Assay in HepG2 cells - 24 hour (AID 1224867); also: nearly all actives have a fitted effect of over 50% in size; also: potency is read from the fitted curve at half-maximal effect
Procedure, shortened: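 HepG2 suspension premixed with RealTime-Glo reagents is plated at 600 cells per well and left 5 h at 37 C/5% CO2. Compounds in DMSO then go in, and bioluminescence reflecting viable cell number is recorded over 40 h.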

[11] = qHTS RealTime-Glo MT Cell Viability Assay in HEK293 cells - 32 hour (AID 1224868); also: nearly all actives have a fitted effect of over 50% in size; also: potency is read from the fitted curve at half-maximal effect
Procedure, shortened: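 Reads taken at 0, 8, 16, 24, 32 and 40 h from the same wells. HEK293 cells (600/well) carried RealTime-Glo reagents from seeding, with compound added after a 5 h settle at 37 C.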

[12] = A CellTox Green Cytotoxicity Assay to monitor cytotoxicity in HEK293 cells - 0 hour (AID 1224869); also: nearly all actives have a fitted effect of over 50% in size
Procedure, shortened: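 Fluorescence intensity, read at 0, 8, 16, 24, 32 and 40 h of compound treatment, reflected dye binding to DNA of dead HEK293 cells; compounds (23 nL, DMSO) were added 5 h after plating cells with reagent.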

[13] = qHTS RealTime-Glo MT Cell Viability Assay in HepG2 cells - 40 hour (AID 1224870); also: nearly all actives have a fitted effect of over 50% in size
Procedure, shortened: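 HepG2 cells mixed with RealTime-Glo MT reagents (NanoLuc plus cell-permeant prosubstrate) were seeded at 600 cells/well, incubated 5 h at 37 C/5% CO2, then pinned with compounds in DMSO; nonlytic luminescence tracked viability during 40 h treatment.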

[14] = biological target: Nuclear receptor subfamily 1 group I member 3 (Homo sapiens) (UniProt Q14994); test: qHTS assay to identify small molecule antagonists of the constitutive androstane receptor (CAR) signaling pathway (AID 1224838);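 also: HepG2 cells stably expressing hCAR with CYP2B6 luciferase reporter stimulated by CITCO; nearly all actives have a fitted effect of over 40% in size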; also: potency is read from the fitted curve at half-maximal effect
Procedure, shortened: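 Cell line: HepG2 double-stable for hCAR and CYP2B6-2.2kb reporter. Agonist: CITCO, 50 nM final. Compounds: 15 concentrations, 24 h, 37 C. Detection: ONE-Glo luminescence.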

[15] = biological target: Nuclear receptor subfamily 1 group I member 3 (Homo sapiens) (UniProt Q14994); test: qHTS assay to identify small molecule agonists of the constitutive androstane receptor (CAR) signaling pathway (AID 1224839);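 also: HepG2 cells stably carrying human CAR and a CYP2B6 luciferase reporter; nearly all actives have a fitted effect of over 15% in size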
Procedure, shortened: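 Using human hepatoma HepG2 cells engineered with hCAR and a CYP2B6-2.2kb reporter, 15-concentration compound series were incubated 24 h alongside PK11195 at 0.75 uM final, with luminescence quantified afterwards.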

[16] = qHTS assay to identify small molecule antagonists of the estrogen related receptor signaling pathway with the pleiotropic PPARgamma coactivator (PGC) from Tox21 10K library (AID 1224841; call rule not given here)
Procedure, shortened: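 qHTS antagonist format: PGC/ERR cells, 2k/well, compound in DMSO by pin transfer after 6 h attachment, 18 h treatment at 37 C, One-Glo luminescence read at 30 min.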

[17] = qHTS assay to identify small molecule agonists of the estrogen related receptor signaling pathway with the pleiotropic PPARgamma coactivator (PGC) from Tox21 10K library (AID 1224842); also: nearly all actives have a fitted effect of over 15% in size
Procedure, shortened: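 PGC/ERR reporter cells (NTP line) were seeded 2,000 per well, rested 6 h at 37 C/5% CO2, then pin-dosed with compounds in DMSO for 18 h at 37 C; luciferase read by One-Glo luminescence after 30 min at room temperature.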

[18] = qHTS assay to identify small molecule antagonists of the estrogen related receptor (ERR) signaling pathway from Tox21 library (AID 1224848); also: nearly all actives have a fitted effect of over 50% in size
Procedure, shortened: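 Cells: ERR line, 2,000/well; 6 h preincubation 37 C/5% CO2. Cpd in DMSO via pin tool; 18 h, 37 C. ONE-Glo, 30 min RT, luminescence.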

[19] = qHTS assay to identify small molecule agonists of the estrogen related receptor (ERR) signaling pathway from Tox21 library (AID 1224849; calls by dose curve; also: nearly all actives have a fitted effect of over 15% in size); settings: ERR reporter cell line, ONE-Glo luciferase, 18 h; at 92.4 µM (top of the series) unless noted
Procedure, shortened: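 Screening used an NTP-provided ERR luciferase cell line. Compounds in DMSO were added 6 h after seeding and left 18 h at 37 C before a 30 min ONE-Glo step and luminescence reading.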

Chain of Thyrotropin receptor (Homo sapiens) (P16473 whole entry, looked up): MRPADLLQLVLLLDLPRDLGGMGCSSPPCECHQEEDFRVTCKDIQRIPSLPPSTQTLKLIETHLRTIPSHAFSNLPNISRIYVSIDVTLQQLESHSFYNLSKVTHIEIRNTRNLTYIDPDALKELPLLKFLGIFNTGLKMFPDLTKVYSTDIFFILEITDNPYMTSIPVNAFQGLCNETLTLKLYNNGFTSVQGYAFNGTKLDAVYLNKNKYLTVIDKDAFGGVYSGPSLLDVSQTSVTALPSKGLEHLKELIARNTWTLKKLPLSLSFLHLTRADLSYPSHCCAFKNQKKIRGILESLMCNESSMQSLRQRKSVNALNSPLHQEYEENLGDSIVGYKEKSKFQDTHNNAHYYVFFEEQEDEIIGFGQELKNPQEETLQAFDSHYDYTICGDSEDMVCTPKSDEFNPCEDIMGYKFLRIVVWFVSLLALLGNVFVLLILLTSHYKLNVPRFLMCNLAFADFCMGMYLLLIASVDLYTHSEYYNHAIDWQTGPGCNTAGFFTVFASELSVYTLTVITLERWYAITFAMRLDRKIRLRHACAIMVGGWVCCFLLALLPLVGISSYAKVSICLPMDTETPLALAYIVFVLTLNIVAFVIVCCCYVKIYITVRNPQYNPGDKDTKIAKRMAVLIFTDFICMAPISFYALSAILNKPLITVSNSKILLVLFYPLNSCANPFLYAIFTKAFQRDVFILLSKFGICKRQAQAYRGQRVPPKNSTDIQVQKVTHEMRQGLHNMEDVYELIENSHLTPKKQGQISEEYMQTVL
Chain of Luciferin 4-monooxygenase (Photinus pyralis) (P08659 whole entry, looked up): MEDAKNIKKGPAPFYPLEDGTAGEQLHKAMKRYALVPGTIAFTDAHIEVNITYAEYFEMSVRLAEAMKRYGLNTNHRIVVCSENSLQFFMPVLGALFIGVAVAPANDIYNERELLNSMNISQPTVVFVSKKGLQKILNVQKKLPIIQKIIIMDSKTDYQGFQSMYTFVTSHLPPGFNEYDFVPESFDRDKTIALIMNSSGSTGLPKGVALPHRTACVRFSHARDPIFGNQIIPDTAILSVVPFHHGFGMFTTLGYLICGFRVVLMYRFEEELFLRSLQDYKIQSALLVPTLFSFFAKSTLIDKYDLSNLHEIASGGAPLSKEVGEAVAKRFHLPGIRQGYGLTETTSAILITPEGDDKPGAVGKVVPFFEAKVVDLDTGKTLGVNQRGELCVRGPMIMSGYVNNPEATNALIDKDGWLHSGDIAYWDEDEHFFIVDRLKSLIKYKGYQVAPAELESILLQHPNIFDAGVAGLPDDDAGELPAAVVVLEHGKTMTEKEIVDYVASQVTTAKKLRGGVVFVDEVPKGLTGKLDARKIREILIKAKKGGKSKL
Chain of Nuclear receptor subfamily 1 group I member 3 (Homo sapiens) (Q14994 whole entry, looked up): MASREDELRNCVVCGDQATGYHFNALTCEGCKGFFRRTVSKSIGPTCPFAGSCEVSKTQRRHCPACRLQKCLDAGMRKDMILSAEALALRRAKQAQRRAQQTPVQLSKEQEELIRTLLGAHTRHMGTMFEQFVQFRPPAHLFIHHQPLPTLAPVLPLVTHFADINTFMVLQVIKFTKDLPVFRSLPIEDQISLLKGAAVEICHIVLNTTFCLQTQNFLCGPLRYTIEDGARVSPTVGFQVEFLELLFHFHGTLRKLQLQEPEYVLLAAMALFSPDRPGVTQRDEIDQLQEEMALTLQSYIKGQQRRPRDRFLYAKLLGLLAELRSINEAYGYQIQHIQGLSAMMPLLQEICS

Structure (SMILES): Cn1c(=O)c2c(ncn2CC(=O)O)n(C)c1=O
- Potency [1]: inactive
- Potency [2]: inactive
- Potency [3]: inactive
- Potency [4]: inactive
- Potency [5]: inactive
- Potency [6]: inactive
- Potency [7]: inactive
- outcome [8]: inactive
- Potency [9]: inactive
- Potency [10]: inactive
- Potency [11]: inactive
- Potency [12]: inactive
- Potency [13]: inactive

Structure (SMILES): CCc1nn(CCCN2CCN(c3cccc(Cl)c3)CC2)c(=O)n1CCOc1ccccc1
- Potency [1]: inactive
- Potency [3]: inactive
- Potency [14]: inactive
- Potency [15]: inactive
- Potency [4]: inactive
- Potency [5]: inactive
- Potency [7]: inactive
- outcome [8]: inactive
- Potency [10]: 23.9 µM (active)
- Potency [11]: 8.49 µM (active)
- Potency [12]: inactive

Structure (SMILES): CCN(Cc1cccc(S(=O)(=O)O)c1)c1ccc(C(=C2C=CC(=[N+](CC)Cc3cccc(S(=O)(=O)[O-])c3)C=C2)c2ccccc2)cc1
- Potency [1]: 22.3 µM (active)
- Potency [3]: inactive
- Potency [14]: inactive
- Potency [15]: inactive
- Potency [16]: inactive
- Potency [17]: inactive
- Potency [5]: inactive
- Potency [6]: inactive
- outcome [8]: inactive
- Potency [9]: inactive
- Potency [18]: inactive
- activity change, positive = activation [19]: 1.85% [at 42.5 µM]
- Potency [10]: inactive
- Potency [11]: inactive
- Potency [12]: inactive
- Potency [13]: inactive

Structure (SMILES): O=C(CCCN1CCC(O)(c2ccc(Br)cc2)CC1)c1ccc(F)cc1
- Potency [1]: inactive
- Potency [3]: inactive
- Potency [14]: 33.5 µM (active)
- Potency [15]: inactive
- Potency [4]: inactive
- Potency [5]: inactive
- Potency [6]: inactive
- Potency [7]: inactive
- Potency [9]: inactive
- Potency [11]: 9.52 µM (active)
- Potency [12]: inactive

Structure (SMILES): CC(C)OCC1CO1 (stereo not drawn)
- Potency [2]: inactive
- Potency [3]: inactive
- Potency [14]: inactive
- Potency [15]: inactive
- Potency [4]: inactive
- Potency [17]: inactive
- Potency [6]: inactive
- Potency [7]: inactive
- outcome [8]: inactive
- Potency [9]: inactive
- Potency [18]: inactive
- activity change, positive = activation [19]: -0.395%
- Potency [10]: inactive
- Potency [11]: inactive
- Potency [12]: inactive
- Potency [13]: inactive

Structure (SMILES): CNC(=O)N(c1ccccc1)c1ccccc1
- Potency [2]: inactive
- Potency [3]: inactive
- Potency [15]: inactive
- Potency [16]: inactive
- Potency [17]: inactive
- Potency [5]: inactive
- Potency [6]: inactive
- Potency [7]: inactive
- outcome [8]: inactive
- Potency [9]: inactive
- Potency [18]: inactive
- activity change, positive = activation [19]: -5.23%
- Potency [10]: inactive
- Potency [11]: inactive
- Potency [12]: inactive
- Potency [13]: inactive
